Compounds without any hit were thinned out: in the full panel of roughly 83,000, 20% have a hit.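 The endpoint reported here, percent growth, reads 100 for growth as untreated, 0 for no net growth and -100 for all cells dead.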 Calls of active or inactive are those of the source. How the source made its calls: active means growth percent below 10; inactive means the rest.
Key:
Assay in all cases: NCI-60 one-dose screen, 48 h (100 = growth as untreated, 0 = no growth, -100 = all killed)
Conditions in all cases: 10 µM unless noted
NCI-H23 lung = tested on: NCI-H23 lung
NCI-H226 lung = tested on: NCI-H226 lung
NCI-H322M lung = tested on: NCI-H322M lung
HOP-62 NSCLC = tested on: HOP-62 NSCLC
NCI-H460 lung = tested on: NCI-H460 lung
HOP-92 NSCLC = tested on: HOP-92 NSCLC
NCI-H522 lung = tested on: NCI-H522 lung
A549/ATCC NSCLC = tested on: A549/ATCC NSCLC
786-0 renal = tested on: 786-0 renal
COLO 205 colon = tested on: COLO 205 colon

Measured: growth

COC1=CC=CC2(OC)C3(O)CCCc4cccc(c43)N3C(=O)COC132 (stereo not given)
inactive: NCI-H23 lung 96.1% | NCI-H226 lung 103% | NCI-H322M lung 101% | HOP-62 NSCLC 102% | NCI-H460 lung 105% | HOP-92 NSCLC 89.9% | NCI-H522 lung 78.8% | A549/ATCC NSCLC 90.8% | 786-0 renal 102% | COLO 205 colon 107%

O=C(O)CCNC1CCCCC1
inactive: NCI-H23 lung 90.4% | NCI-H226 lung 93.9% | NCI-H322M lung 115% | HOP-62 NSCLC 91.6% | NCI-H460 lung 99.3% | HOP-92 NSCLC 100% | NCI-H522 lung 79.7% | A549/ATCC NSCLC 102% | 786-0 renal 101% | COLO 205 colon 95.8%

COc1cc(NCC(=O)Nc2cc(Nc3cccc(C(F)(F)F)c3)ncn2)c(Cl)c(OC)c1Cl
inactive: NCI-H23 lung 91.9% | NCI-H226 lung 94.9% | NCI-H322M lung 101% | HOP-62 NSCLC 87.6% | NCI-H460 lung 103% | HOP-92 NSCLC 92.7% | NCI-H522 lung 67.8% | A549/ATCC NSCLC 81.2% | 786-0 renal 97.2% | COLO 205 colon 104%

CC[C@]12C=CCN3CC[C@@]4(c5cc(NC(=O)CCC(=O)O[C@H]6CC[C@H]7[C@@H]8CC[C@H]9CC(=O)CC[C@]9(C)[C@H]8CC[C@]67C)c(OC)cc5N(C)[C@H]4[C@@](O)(C(=O)OC)[C@@H]1OC(C)=O)[C@@H]32
inactive: NCI-H23 lung 89.7% | NCI-H226 lung 70.9% | NCI-H322M lung 99% | HOP-62 NSCLC 95.6% | NCI-H460 lung 64.5% | HOP-92 NSCLC 52.4% | NCI-H522 lung 63.6% | A549/ATCC NSCLC 56.7% | 786-0 renal 74.7% | COLO 205 colon 69.1%

CCCCn1c(=O)c(/C=C/C(=O)/C=C/c2ccc(OC)cc2)cc2cc(Cl)ccc21
inactive: NCI-H23 lung 48.6% | NCI-H226 lung 70% | NCI-H322M lung 72.7% | HOP-62 NSCLC 102% | NCI-H460 lung 20.7% | HOP-92 NSCLC 102% | NCI-H522 lung 56.3% | A549/ATCC NSCLC 51.1% | 786-0 renal 28.4% | COLO 205 colon 88.3%

COc1ccc(OCC(=O)OC(C)C)cc1
inactive: NCI-H23 lung 90.6% | NCI-H226 lung 95.3% | NCI-H322M lung 94% | HOP-62 NSCLC 101% | NCI-H460 lung 105% | HOP-92 NSCLC 104% | NCI-H522 lung 97.9% | A549/ATCC NSCLC 102% | 786-0 renal 104% | COLO 205 colon 104%

Cc1nc2sc(C(=O)Nc3cccc4ccccc34)c(N)c2cc1C(C)O (stereo not given)
active: NCI-H460 lung 9.5% | NCI-H522 lung -15.9% | COLO 205 colon -5.28%
inactive: NCI-H23 lung 26.2% | NCI-H226 lung 70.7% | NCI-H322M lung 44.8% | HOP-62 NSCLC 39.8% | HOP-92 NSCLC 83.7% | A549/ATCC NSCLC 22.7% | 786-0 renal 34.1%

O=C(Nc1nc(-c2ccccc2Cl)cs1)c1cc(-c2ccc(Br)cc2)nc2ccccc12
inactive: NCI-H23 lung 14.3% | NCI-H226 lung 37.5% | NCI-H322M lung 70.4% | HOP-62 NSCLC 52.6% | NCI-H460 lung 45.9% | HOP-92 NSCLC 21.4% | A549/ATCC NSCLC 37.5% | 786-0 renal 75.3% | COLO 205 colon 67.2%
active: NCI-H522 lung 4.64%

COC(=O)/C=C/c1cc(OC)c2c(c1)[C@@H](C(=O)OC)[C@H](c1ccc(OC)c(OC)c1)O2
inactive: NCI-H23 lung 38.9% | NCI-H226 lung 79.4% | NCI-H322M lung 98.3% | HOP-62 NSCLC 24.9% | NCI-H460 lung 59.7% | HOP-92 NSCLC 66.8% | NCI-H522 lung 22.1% | A549/ATCC NSCLC 67.2% | 786-0 renal 37.9% | COLO 205 colon 23.9%

Cc1c(Br)cccc1NC(=O)c1sc2nc3c(cc2c1N)CN(Cc1ccccc1)CC3
inactive: NCI-H23 lung 40.7% | NCI-H226 lung 23.7% | NCI-H322M lung 41.2% | HOP-92 NSCLC 30.2% | A549/ATCC NSCLC 21.4% | 786-0 renal 35.1%
active: HOP-62 NSCLC -2.37% | NCI-H460 lung 6.71% | NCI-H522 lung -0.487% | COLO 205 colon -4.67%

CC(=O)c1ccc(NC(=O)CSc2nnc(-c3cc(-c4ccc(C)cc4)nc4ccccc34)o2)cc1
inactive: NCI-H23 lung 27.6% | NCI-H226 lung 58.7% | NCI-H322M lung 86.5% | HOP-62 NSCLC 17.6% | NCI-H460 lung 10.5% | HOP-92 NSCLC 66.9% | NCI-H522 lung 23.2% | A549/ATCC NSCLC 48.9% | COLO 205 colon 77.4%
active: 786-0 renal 3.06%

O=C1[C@@H](OS(=O)(=O)CC(F)(F)F)[C@H](c2ccc(F)cn2)N1c1cc2c3ccccc3ccc2c2ccccc12
inactive: NCI-H23 lung 84.5% | NCI-H226 lung 92.3% | NCI-H322M lung 104% | HOP-62 NSCLC 88.6% | NCI-H460 lung 104% | HOP-92 NSCLC 71.4% | NCI-H522 lung 35.7% | A549/ATCC NSCLC 82.5% | 786-0 renal 71.7% | COLO 205 colon 101%

From PubChem BioAssay (NCI)
